Experimental data: the supplement of paper PMC8726507

System: Plasmodium falciparum NF54-HGL (transmission to Anopheles stephensi)
Experiment: percentage of barcode signal found in uninfected mosquitoes (transmission-blocking activity); higher = stronger blocking of transmission to mosquito, active = 80 or more
Conditions: 10 µM; gametocyte preincubation time 24 h; readout time post-feed 8 days
Method: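 The mixture was fed to Anopheles stephensi in 96-well plates as blood meals tagged with DNA-barcoded Asaia bacteria. Eight days later, mosquitoes were classed infected or uninfected by luminescence (mean + 5 SD of unfed controls). Barcodes were quantified by Luminex MagPlex-TAG in the pooled uninfected and infected Asaia cultures, background-corrected, and the score is % of barcode signal in uninfected mosquitoes = 100*Iu/(Iu+Ii).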

| SMILES | percentage of barcode signal found in uninfected mosquitoes |
| --- | --- |
| CN(C)c1cc(NC(=O)Nc2ccccc2)c2ccccc2n1 | 88.3% (active) |
| Cc1cccc(Cn2ccc(NC(=O)c3ccc4c(c3)OCO4)n2)c1 | 42.9% (inactive) |
| N#Cc1nc(-c2ccccc2F)oc1NCCc1ccccc1 | 1.26% (inactive) |
| CN(C(=O)c1cc2c(-c3cncnc3)cccc2[nH]1)c1ccccc1 | 66.4% (inactive) |
| O=C(Nc1cccnc1)c1c(O)c2cccc3c2n(c1=O)CC3 | 20.2% (inactive) |
| CN1CCN(CCCOc2ncc(Nc3ncc(-c4ccc(C(F)(F)F)c(F)c4)nc3C(N)=O)cn2)CC1 | 75.6% (inactive) |
| CC(C)(C)n1nc(-c2ccccc2)c2c(N)ncnc21 | -3.29% (inactive) |
| c1csc(-c2cnc3sc(NCC4CCOCC4)nn23)c1 | 38.7% (inactive) |
| CCC(Sc1nc2ccccc2o1)C(=O)Nc1nccs1 (stereo not drawn) | -4.79% (inactive) |
| CC(C)c1ncc(-c2ccncc2)c([C@H]2CC[C@H](CNC(=O)c3cccnc3)CC2)n1 | 31.4% (inactive) |
| CCCn1nnc(NC(=O)COc2ccc(C3CCCCC3)cc2)n1 | 3.33% (inactive) |
| Cc1ccc2nc(Cl)c(CNCc3cccs3)cc2c1 | 7.16% (inactive) |
| Nc1ncc(-c2ccc(C(F)(F)F)nc2)cc1-c1ccc(C(F)(F)F)nc1 | 1.73% (inactive) |
| CCc1cc(=O)n(C)c(SC(C)C(=O)Nc2ccc(F)cc2)n1 (stereo not drawn) | 48.5% (inactive) |
| C[C@]1(O)C[C@@H](c2nc(-c3ccc4ccc(-c5ccccc5)nc4c3)c3c(N)nccn32)C1 | 80.6% (active) |
| CS(=O)(=O)N1CCC(CCn2nc(Cc3cccc4ccccc34)c3c(N)ncnc32)CC1 | 45.3% (inactive) |
| Cc1ccc(S(=O)(=O)N2CCN(C(=O)c3cc(-c4ccccc4)[nH]n3)CC2)cc1 | 69.8% (inactive) |
| O=C(Nc1ccc2c(c1)B(O)OC2)c1ccccc1C(F)(F)F | 84.1% (active) |
| CCOC(=O)NC(=O)c1ccsc1NC(=O)c1nc2ccccc2s1 | -0.298% (inactive) |
| O=C(NCc1ccoc1)N1CCN(Cc2ccc3c(c2)OCO3)CC1 | 25.5% (inactive) |
| COc1ccc(Cl)cc1NC(=O)CN(C)C(=O)c1cnn(-c2ccccc2)n1 | 64.6% (inactive) |
| COc1cccn2c(C(=O)N3CCCCC3)c(C(F)(F)F)nc12 | 27.1% (inactive) |
| CC(=O)Nc1ccc(NC(=O)c2cc(-c3cc(Cl)ccc3O)[nH]n2)cc1 | 27.4% (inactive) |
| CC(C)(C)OC(=O)N1CCN(c2nccc(-c3ccc(-c4ccc(Cl)cc4)s3)n2)CC1 | 20.6% (inactive) |

Same assay, conditions: 20 µM; gametocyte preincubation time 24 h; readout time post-feed 8 days

| SMILES | percentage of barcode signal found in uninfected mosquitoes |
| --- | --- |
| CC(C)=CCC/C(C)=C\CNCCNC1C2CC3CC(C2)CC1C3 (stereo not drawn) | 81.8% (active) |
| CCCCS(=O)(=O)Nc1ccc2cnn(C)c2c1 | 4.19% (inactive) |
| CCNC(=O)C(C)Nc1nc(-c2cccnc2)nc2sc(C)c(C)c12 (stereo not drawn) | 11.5% (inactive) |
| NC(=O)c1cc(-c2ccsc2)ccc1OCCOc1ccccc1 | 12.1% (inactive) |
| Cn1ccnc1CNCCS(=O)(=O)c1cccc(Nc2ccc(-c3cccc(F)c3)cn2)c1 | 0.967% (inactive) |
| CCCCN(CCCC)c1c(C#N)cc(S(=O)(=O)Nc2ccccc2)cc1C#N | 10.5% (inactive) |
| COc1cccc(NC(=O)c2c(NC(=O)c3cccnc3)sc3c2CCC3)c1 | 34.2% (inactive) |
| O=C(c1ccc(F)cc1)N(CCNc1ccccc1)c1ccccc1 | 7.39% (inactive) |
| COc1cc(C2=NCCN2)cc2cc(-c3ccc(C4=NCCN4)cc3)oc12 | 95.1% (active) |
| CN1CCN(S(=O)(=O)c2ccc(-c3ccc4c(Nc5ccc6nn[nH]c6c5)ccnc4c3)cc2)CC1 | 3.18% (inactive) |
| Nc1cccnc1Nc1ccc(Cl)cc1 | 54.5% (inactive) |
| COc1cccc(-c2nc3c(N4CCCC4)cccc3n2CC2CCCN2)n1 (stereo not drawn) | 68% (inactive) |
| FC(F)(F)c1cc(NCCc2ccccc2)nc(-c2ccccn2)n1 | 62.2% (inactive) |
| CC1(C)Cc2c(c(N3CCOCC3)nc3snc(Br)c23)CO1 | 97% (active) |
